# According to ChEMBL document CHEMBL3988442, “University of Dundee, Small-Polar-MMV Screening Library” (2021):
# Among all 48,000 compounds or so, about 13,000 (27%) showed an effect of 50% or more. This is one part of the list.
# System: Wolbachia pipientis
# Assay: Anti-Wolbachia Cell-Based Screen
# Type: functional
# Parameters: scale not given: in the data most compounds retested in dose-response had high values
# Conditions: 5 µM
row,Structure (SMILES),Percent Effect
1,COc1cccc(N2CCN(Cc3ccc4ccn(C)c4c3)CC2=O)c1,113.3%
2,O=C(O)C(F)(F)F.OCCN1CCC(F)(F)C2(CCN(c3cnccn3)C2)C1 (stereo not given),101.7%
3,COc1ccccc1CN1CCCC(n2cccn2)C1 (stereo not given),-0.1221%
4,COCC1CCN(S(=O)(=O)N2C[C@@H](C)[C@](O)(C3CC3)C2)CC1,-6.27%
5,C1CC(c2noc(C3CC3)n2)CN(CCOCC2CC2)C1 (stereo not given),14.88%
6,CC(C(=O)NC1CC1)S(=O)(=O)c1cc2c(cc1Cl)OCCO2 (stereo not given),-15.14%
7,CC(C)c1nccc(CN(C)Cc2cccc(-n3cccn3)c2)n1,104.6%
8,Cc1cc(NC(=O)C(C)Nc2cccc(COCc3ccco3)c2)on1 (stereo not given),82.63%
9,COc1ccc2nnc(CCC(=O)Nc3nc4c(s3)CCC4)n2n1,122.5%
10,c1cc(CNCc2ccnc(N3CCOCC3)c2)c2c(c1)OCCCO2,13.14%
11,CCN(CC)Cc1cnc2n1CCN(C1CCOC1)CC2 (stereo not given),-1.376%
12,Cc1cccc(OCC(=O)NS(=O)(=O)Cc2ccccc2)c1,1.498%
13,CCOc1cc(CNC(C)c2ccc(F)cc2)ccn1 (stereo not given),-5.561%
14,Cc1noc(C)c1CN(C)C(=O)C1(NS(C)(=O)=O)CCCCC1,-10.96%
15,O=S(=O)(Cc1cccc2cccnc12)NC(CO)c1ccco1 (stereo not given),-8.128%
16,Cc1ccc(-c2nc(CSCCC(=O)NC(N)=O)co2)c(C)c1,110.2%
17,Cc1ccc(C(CNC(=O)c2c(C)noc2C(C)C)N(C)C)cc1 (stereo not given),95.03%
18,COC(=O)c1cccc2nc([C@H]3CCN(CC(C)C)C3)oc12,-3.142%
19,O=C(c1cccc2c1OCO2)N1CCCC1c1noc(C2CC2)n1 (stereo not given),-8.169%
20,O=C(O)C(F)(F)F.O=S(=O)(C1CC1)N1CCC2(CC1)CN(Cc1nccs1)CCO2,4.912%
21,CN(Cc1cscn1)C1CCN(C(=O)OC(C)(C)C)CC1,-0.6066%
22,CCN(Cc1ccc2c(c1)OCCO2)S(=O)(=O)N(C)C(C)C,-1.208%
23,CCC[C@@H]1CN(Cc2nnc(-c3cccnc3)o2)C[C@H]1NC(C)=O,-9.676%

row,Structure (SMILES),Percent Effect
1,CCc1nc(C2CCCN(C(=O)c3ccc(OC)cc3)C2)no1 (stereo not given),87.64%
2,Cc1n[nH]c(C)c1CCN(C)C(=O)c1ccc(CCC(C)(C)O)cc1,11.25%
3,COC(=O)CCCn1ccnc1C(C)c1ccccc1 (stereo not given),30.01%
4,COCC1CC2(CCN(Cc3cccnc3)CC2)CN1c1ncccn1.O=C(O)C(F)(F)F.O=C(O)C(F)(F)F.O=C(O)C(F)(F)F (stereo not given),-11.87%
5,CSCCCNC(=O)Nc1cccc(-c2nccn2C)c1,3.955%
6,CCN(Cc1cnn(C)c1)S(=O)(=O)c1ccc(NC(C)=O)cc1,-1.303%
7,CCCC(=O)N1CCC2(CC1)CN(Cc1cccc(C)n1)C(=O)CO2,88.89%
8,CNC(=O)[C@@H](C1CCCCC1)N1CCC[C@H]1C(=O)NC1CC1,10.77%
9,CCNC(=O)[C@@H]1C[C@H](NC(=O)c2cc(=O)[nH]c3ccc(C)cc23)CN1C,116.2%
10,Cc1cccc(S(=O)(=O)N2C[C@H]3C[C@H](C(=O)NC4CCC4)[C@@H](C2)O3)c1,-10.53%
11,COC(=O)c1ccc(N2CCN(C(=O)CC(F)(F)F)C(C)C2)cc1 (stereo not given),-6.136%
12,CN1CC2(CCCN(CCOCc3ccccc3)C2)OC1=O (stereo not given),96.52%
13,CC(C)c1nc(-c2cc(C(=O)NCCN(C)C)c3ccccn23)cs1.O=C(O)C(F)(F)F,-4.099%
14,Cc1cccc(S(=O)(=O)N2C[C@@H]3C[C@@H](c4nc(C)no4)O[C@@H]3C2)c1,113.1%
15,CCN1CCCC(CNC(=O)C2(c3cccc(Cl)c3)CC2)C1 (stereo not given),3.483%
16,Cc1ncsc1C(=O)NCCSCCCO,-0.9457%
17,O=S(=O)(C1CC1)N1CCOC2(CCCN(c3ccccc3)C2)C1 (stereo not given),-6.387%
18,c1nc2c(c(NCCCn3cncn3)n1)CCN(CC1CCOC1)CC2 (stereo not given),11.83%
19,Cc1cc2[nH]c(CN3CCOC(C(F)(F)F)C3)cc(=O)n2n1 (stereo not given),-6.733%
20,Fc1ccc(F)c(CN2CCC(c3cnccn3)CC2)c1,76.33%
21,CCc1noc(CN(C)CCC(=O)Nc2ccccc2C#N)n1,9.134%
22,CN(C)C(=O)NCc1nnc2n1CCN(Cc1ccsc1)C2,3.865%
23,Cc1ccc2oc(CN3CCn4nc(CCC(=O)O)cc4C3)c(C)c2c1,5.001%

row,Structure (SMILES),Percent Effect
1,Cc1nc2c(c(NC(C)C)n1)CCN(C(=O)c1cc[nH]n1)CC2.O=C(O)C(F)(F)F,-4.947%
2,NC(=O)CN1CCC(NC2CCCCc3ccccc32)CC1 (stereo not given),-5.758%
3,CC(C1CCN(Cc2ccc(N(C)C)nc2)CC1)N(C)C (stereo not given),14.62%
4,CC[C@H](C)[C@H](NC(=O)c1ccccc1-n1cnnn1)C(=O)OC,39.09%
5,O=C(CCNC(=O)C1=Cc2ccccc2OC1)Nc1cccnc1,-5.743%
6,O=C(CCCc1nc2ccccc2[nH]1)N1CCCC1c1ccncc1 (stereo not given),8.641%
7,Cc1cnn(CC2CCCN2CCc2nc3ccccc3c(=O)[nH]2)c1 (stereo not given),-0.3603%
8,CC(c1nc(C2CC2)no1)N1CCN(Cc2cccc(C#N)c2)CC1 (stereo not given),-8.29%
9,Cc1cn2nc(N3CCCC3Cn3cncn3)sc2n1 (stereo not given),1.731%
10,Cc1csc2ncc(-c3ccnc(N4CCC[C@H](C(N)=O)C4)n3)c(=O)n12,107.6%
11,Cc1ccc(C)c(-n2cc(CN3CCOCC3)c(-c3ccccc3)n2)c1,9.149%
12,Cc1n[nH]c(C(=O)N2CCCC(C)CC2)c1Br (stereo not given),10.78%
13,O=C(NCC1CCCCC1)N1C[C@H]2C[C@H](C(=O)N3CCCC3)[C@@H](C1)O2,-1.453%
14,C[S+]([O-])c1nncn1CCCc1ccc(Cl)cc1 (stereo not given),1.023%
15,CCCC(=O)NCCc1cc(N2CCN(C(C)=O)CC2)nc(C2CC2)n1,96.87%
16,Cc1nc(C)n(CC2CCCCN2Cc2nnc(C3CC3)o2)n1 (stereo not given),1.656%
17,CNC(=O)c1cnc2n1CCN(Cc1cccnc1OC)C2,-12.45%
18,CCN(CC)CCNC(=O)CCc1c(C)nn(-c2cccc(Cl)c2)c1C,114.7%
19,COc1ccc(F)cc1C(C)NC(=O)Nc1nnc(C)s1 (stereo not given),-6.536%
20,CNC(=O)C1(c2cnccn2)CCCN1C(=O)c1ccccc1OC (stereo not given),2.763%
21,O=C(O)c1nn(CC2CC2)c2c1CN(S(=O)(=O)c1cccnc1)CC2,-14.04%
22,Cl.O=C(NCCn1nc(C2CCNC2)c2cccnc21)c1ccccc1 (stereo not given),112%
23,COCCn1ccc2c(cnc3nc(SC)nn32)c1=O,167%

row,Structure (SMILES),Percent Effect
1,CN(C)Cc1nc(-n2cnc(C(=O)NC3CCCC3)c2)n2ccccc12,115.9%
2,Cc1ncc(S(C)(=O)=O)c(N2CCCN(Cc3ccccn3)CC2)n1,10.32%
3,Cc1cc(N2CCC(C(=O)O)(n3ccc(C(C)C)n3)CC2)nc(N)n1,-20.6%
4,Cc1ccc(CNCc2cc(Br)c3c(c2)OCO3)cc1,-32.56%
5,O=C(CCc1ccsc1)N1CCCC(n2cncn2)C1 (stereo not given),119.5%
6,CC(C)Nc1ncnc2c1CCN(C(=O)Cc1ccccn1)CC2.O=C(O)C(F)(F)F,17.78%
7,CC(C1CCN(Cc2cnc(-c3cccs3)nc2)CC1)N(C)C (stereo not given),1.758%
8,O=C(c1cc(F)cc(Cl)c1)N1C[C@@H]2CC[C@H](C1)N(Cc1ccccc1)C2,106.3%
9,COc1ncccc1C(=O)Nc1ccccc1-c1ccc(=O)n(C)n1,-13.19%
10,Cc1ccc(N2N=C(C(N)=O)S(=O)(=O)c3cccnc32)cc1,70.93%
11,CC(C)CC(=O)N1CCN(Cc2cc(-c3ccncc3)nn2C)CC1,111%
12,COCCN1CCN(CC(=O)NC2(C#N)CCCC2)CC1C (stereo not given),16.28%
13,CCCN1CCN(Cc2cn(CCC(N)=O)c3ccccc23)CC1,5.612%
14,Cc1cc(NCc2csc(-c3ccco3)n2)ccc1C(N)=O,-17.43%
15,CCS(=O)(=O)NC1CCCN(Cc2ccn(C)c(=O)c2)C1 (stereo not given),5.979%
16,CN(CCc1ccccc1)C(=O)c1cccnc1OCC(F)(F)F,147.6%
17,Cc1ccc(C2CSCCN2C(=O)c2ccsc2)o1 (stereo not given),6.011%
18,Cc1nnc(NCC(c2ccco2)N2CCCCC2)c(C#N)c1C (stereo not given),-2.88%
19,CCn1cc(S(=O)(=O)NC2CCCN(CCCc3ccccc3)C2)cn1 (stereo not given),-6.071%
20,CCNC(=O)N(C)Cc1ccc(SC)c(OC)c1,-16.12%
21,N#CC(NC(=O)CCCOc1cccnc1)c1ccc(F)cc1F (stereo not given),86.86%
22,CCC1=N[C@@]2(CC[C@@H]3CN(S(=O)(=O)CC(C)C)C[C@@H]32)C(=O)N1C,-2.639%
23,COCCN1CCC(c2cncc(N(C)C)n2)CC1,88.64%

row,Structure (SMILES),Percent Effect
1,Cn1cccc1C(=O)NC[C@H]1C[C@@H]2CN(C(=O)c3ccno3)C[C@H]2O1,1.866%
2,OCCN1CCN(Cc2cnc3c(-c4ccccc4)cnn3c2)CC1,-3.434%
3,C[C@@H]1CN(Cc2ccccn2)C[C@]12CCN(Cc1cccnc1)C2=O.O=C(O)C(F)(F)F.O=C(O)C(F)(F)F.O=C(O)C(F)(F)F,86.67%
4,CC(C)(C)c1nnc(CNc2c(F)cccc2-n2cccn2)o1,-0.1409%
5,O=C(O)C(F)(F)F.O=C(c1cscn1)N1CC[C@@H]2[C@@H]1CCN2CC1CCOCC1,90.26%
6,COCCCC1(C(=O)O)CCCN(C(=O)c2ccc(C(C)C)[nH]c2=O)C1 (stereo not given),4.25%
7,Cc1ncsc1C(=O)NC1CCN(CCC(N)=O)CC1,-6.823%
8,CC(C)c1nc(C2CCCN(C(=O)CN3CCCNC3=O)C2)no1 (stereo not given),6.733%
9,COc1ccc2c(c1OC)Cc1c-2nc(N)c(C#N)c1C1CCOC1 (stereo not given),97.76%
10,COCCc1noc(CNC2CCc3nc(C(C)C)nn3C2)n1 (stereo not given),-13.08%
11,COc1ccccc1CNC(C)c1ccc(-n2ccnc2)cc1.Cl (stereo not given),2.759%
12,NC(=O)CN(CC(=O)NCCc1c(F)cccc1F)C1CCCC1,11.15%
13,Cc1cccn2cc(CN3CCCC(O)C3)nc12 (stereo not given),-5.177%
14,Cc1cc(C)cc(OCCN(C)Cc2ccc(S(=O)(=O)N(C)C)o2)c1,89.38%
15,CNC(=O)C1(N(C)CCc2ccccc2)Cc2ccccc2C1,30.02%
16,OC(CN1CCN(CC2CCCCC2)CC1)c1ccccc1 (stereo not given),21.16%
17,CCn1nc(C)c(CCNC(=O)c2cccc(-n3cccn3)c2)c1C,-5.095%
18,Cc1csc(N2CCCN(C(=O)C3(C#N)CCCCC3)CC2)n1,-2.808%
19,C[S+]([O-])c1nncn1CC(=O)c1ccc(Br)cc1 (stereo not given),-5.183%
20,CC(C)COC(C)C(=O)NCc1ccc(OC(C)C)nc1 (stereo not given),0.7864%
21,CC(C)n1ccnc1C1CCN(C(=O)c2ccccc2)CC1,1.199%
22,CSCC1CCCN(c2ncnc3oc(C)nc23)C1 (stereo not given),100.1%
23,Cc1cc(F)cc2c(NCC(C)(C)C(N)=O)c(C#N)cnc12,-8.15%
